From PubChem BioAssay (NCI) come the findings set out here.

Assay [1] can be described thus: NCI Yeast Anticancer Drug Screen. Data for the rad50 strain (AID 155).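 Note: 0% = growth of vehicle-only cultures of the same strain.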 To be noted: S. cerevisiae rad50 strain growth inhibition; at 50.0 µM; stronger effect = higher value. The essentials:
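Inhibition values express reduced yeast growth in compound-treated cultures relative to vehicle-treated controls.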

Assay [2] can be described thus: NCI Yeast Anticancer Drug Screen. Data for the mec2-1 strain (AID 157). Particulars: S. cerevisiae mec2-1 strain, at 50.0 µM, stronger effect = higher value. In a few lines: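 Yeast mec2-1 mutant treated with compound. Readout: growth inhibition vs vehicle controls.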
Assay [3] in a line: NCI Yeast Anticancer Drug Screen. Data for the sgs1 mgt1 strain (AID 161).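 Note: 0% = growth of cultures given vehicle only.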 To be noted: S. cerevisiae sgs1 mgt1 strain, at 50.0 µM, stronger effect = higher value. In a few lines:
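Read-out: growth inhibition vs vehicle controls. Cells: mutant yeast strain deficient in DNA damage repair.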

Assay [4] in a line: NCI Yeast Anticancer Drug Screen. Data for the cln2 rad14 strain (AID 165).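 Note: 0% = growth equal to vehicle treated cultures.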 Particulars: S. cerevisiae cln2 rad14 strain, at 50.0 µM, stronger effect = higher value. The essentials: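 cln2 rad14 yeast strain; compound exposure; growth inhibition read vs vehicle controls.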
Assay [5] is described as follows: NCI Yeast Anticancer Drug Screen. Data for the bub3 strain (AID 167). To be noted: S. cerevisiae bub3 mutant strain, at 50.0 µM, stronger effect = higher value. The essentials: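 Steps: expose the mutant yeast strain to compound; grow alongside vehicle-treated cultures; measure growth; express inhibition against the vehicle cultures.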
Assay [6] in a line: NCI Yeast Anticancer Drug Screen. Data for the mlh1 rad18 strain (AID 175). Particulars: S. cerevisiae mlh1 rad18 strain growth inhibition; at 50.0 µM; stronger effect = higher value. In a few lines: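 Yeast w/ defined DNA-repair lesions; compound exposure; growth vs vehicle controls → % inhibition.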

The structures appear in SMILES notation. This is part of a sample that, as a whole, favours compounds with a hit. Of some 79,000 tested, about 15% had one in any assay. Unmarked numbers belong to inactive results. Activity calls are given as the source filed them. Cut-off read from the data, not from the text of the source: active = growth inhibition above about 70%; inactive = the rest.

Regarding `Cc1cc(N=Cc2c(CO)cnc(C)c2O)c(N=Cc2c(CO)cnc(C)c2O)cc1C.[Zn]`, the growth inhibition in assay [1] was 5.9%; in assay [2], -8%; in assay [3], 5.6%; in assay [4], -3.15%; in assay [5], -2.1%; in assay [6] it was 0.9%.
As for `Clc1ccc(NC2=NCCN=C(Nc3ccc(Cl)c(Cl)c3)SS2)cc1Cl`, the growth inhibition was -26.9% in assay [1]; -21.4% in assay [2]; -14.7% in assay [3]; -14.1% in assay [4]; -28.1% in assay [5]; -33.6% in assay [6].
As for `Cc1ccc2c(c1)CN(C)c1ccc(C)cc1CN2C`, the growth inhibition in assay [1] is 17.4%; in assay [2], -11.8%; in assay [3], 22.9%; in assay [4] it was 21.8%; in assay [5] it was 9.65%; in assay [6], 31.1%.
`CCOC(CNCc1ccc(OC)cc1)OCC`: the growth inhibition was -0.25% in assay [1]; -3.1% in assay [2]; 4% in assay [3]; -2.05% in assay [4]; 22.4% in assay [5]; 7.6% in assay [6].
In the case of `CC(=O)OC1OCCCC1Cl` (stereo not given), the growth inhibition is -8.95% in assay [1]; -27.9% in assay [2]; -7.75% in assay [3]; -3.2% in assay [4]; -30.8% in assay [5]; 10.3% in assay [6].
As to `COc1ccc2ccccc2c1C1NC(=O)c2ccccc2N1` (stereo not given), the growth inhibition in assay [1] was 13.1%; in assay [2] it was -17.8%; in assay [3], 5.75%; in assay [4] it was 8.9%; in assay [5], 12.5%; in assay [6], 0.1%.
Turning to `OC1CCCC1c1ccccc1` (stereo not given), the growth inhibition is 6.4% in assay [1]; -24.4% in assay [2]; -11.9% in assay [3]; -7.55% in assay [4]; -3.7% in assay [5]; 4.45% in assay [6].
In the case of `Cc1c([N+](=O)[O-])cc(C(C)(C)C)c(OC(=O)Nc2cccc(Cl)c2)c1[N+](=O)[O-]`, the growth inhibition in assay [1] is 60.7%; in assay [2], 74% (active); in assay [3] it was 79.7% (active); in assay [4], 23.1%; in assay [5], 39.1%; in assay [6] it was 72.3% (active).
Turning to `CCC(C(=O)O)c1cccc2c(C)ccc(C)c12` (stereo not given), the growth inhibition in assay [1] was 8.25%; in assay [2], 3.55%; in assay [3], 21.4%; in assay [4] it was 23.2%; in assay [5] it was 7.7%; in assay [6], 8.15%.
`Cc1cc(NC(=O)C(=O)Cc2cnc3ccccc3n2)c(S(=O)(=O)O)cc1Cl`: the growth inhibition in assay [1] was 1.45%; in assay [2] it was 12.8%; in assay [3], -2.7%; in assay [4], -23%; in assay [5], -11.2%; in assay [6], -7.8%.
Regarding `Cc1ccc(S(=O)(=O)N/N=C/c2ccccc2)cc1`, the growth inhibition in assay [1] was 5.7%; in assay [2], -0.5%; in assay [3], 3.2%; in assay [4], -27.6%; in assay [5] it was 8.7%; in assay [6], 7.35%.
On to `O=C(O)CCC(CCC(=O)O)(C(=O)O)C(=O)O`, for which the growth inhibition is 5.8% in assay [1]; -7.85% in assay [2]; -6.1% in assay [3]; -41% in assay [4]; -0.85% in assay [5]; 2.9% in assay [6].
Regarding `O=C(O)CCCCCC1=CCCCC1`, the growth inhibition in assay [1] is 11.9%; in assay [2], 33.2%; in assay [3] it was 20.9%; in assay [4], 19.2%; in assay [5], 24.6%; in assay [6], 23.5%.
In the case of `COc1ccc(C2=CN(S(=O)(=O)c3ccc(C)cc3)CCc3ccccc32)cc1`, the growth inhibition was -31.4% in assay [1]; -10.9% in assay [2]; -31.8% in assay [3]; -59.8% in assay [4]; -6.6% in assay [5]; -23.7% in assay [6].
With `CCN(CC)C1=NS(=O)(=O)c2ccccc21`, the growth inhibition is 1.2% in assay [1]; -3.65% in assay [2]; 9.45% in assay [3]; -11.4% in assay [4]; 2.3% in assay [5]; 0.5% in assay [6].
For `O=C(CCl)OC1CCCCC1C1CCCCC1` (stereo not given), the growth inhibition in assay [1] is 22.7%; in assay [2], 12.8%; in assay [3], 39.3%; in assay [4] it was -1.5%; in assay [5], 32%; in assay [6] it was 39.6%.
For the compound `Cc1ccc(NC(=S)Nc2ccccc2F)cc1`, the growth inhibition in assay [1] is -8%; in assay [2] it was -13.2%; in assay [3] it was -2.2%; in assay [4], -28.8%; in assay [5], 43.5%; in assay [6], 10%.
As for `CCCCN=C(OC1C=CCCC1)SC` (stereo not given), the growth inhibition is -12.8% in assay [1]; -25.6% in assay [2]; -14.6% in assay [3]; 9.95% in assay [4]; -4.7% in assay [5]; -7.7% in assay [6].
In the case of `OC1(c2ccc(-c3ccc(-c4ccc(C5(O)C(c6ccccc6)=C(c6ccccc6)C(c6ccccc6)=C5c5ccccc5)cc4)cc3)cc2)C(c2ccccc2)=C(c2ccccc2)C(c2ccccc2)=C1c1ccccc1`, the growth inhibition in assay [1] was 1.05%; in assay [2], 4.4%; in assay [3] it was 6.8%; in assay [4] it was -3.9%; in assay [5], -1.8%; in assay [6], 2%.
In the case of `Cc1ccc(Cl)c2c1C(=O)c1ccccc1C2=O`, the growth inhibition in assay [1] is 24.2%; in assay [2] it was 7.65%; in assay [3], 3.3%; in assay [4], 14.8%; in assay [5], 5.6%; in assay [6], 23.9%.
